Experimental data reported in PubChem BioAssay AID1159580 (chemical genetic matrix, 2015).
Hit rate of the full screen: of about 5,500 compounds, about 2,000 (36%) were called active. About 18% were inconclusive and are not listed. The list shows a part of the results. A number with no mark means an inactive call. No stated cut-off is given here; in the data, active means normalized growth mostly below about 0.91 (no sharp cut-off); inconclusive means no clear call, values can overlap the other calls; inactive means mostly above about 0.92.

Experiment: chemical genetic growth profiling, strain panel (AID 1159580);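 further: tested at 20 µM; growth read once vehicle control cultures reached saturation at 30 °C; 1 = growth at the plate median or of vehicle wells; lower values mean less growth of the strain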
Details: growth OD

With CCN(CC)CCOc1ccc(/C(=C(\Cl)c2ccccc2)c2ccccc2)cc1 the normalized growth (S. cerevisiae deletion strains, locus YKL009W, strain mrt4, active compounds read low) was 0.917, the normalized growth (S. cerevisiae deletion strains, locus YKL068W, active compounds read low) was 1.01 and the normalized growth (S. cerevisiae deletion strains, locus YKL160W, strain elf1, active compounds read low) was 0.195 (active). The normalized growth (S. cerevisiae deletion strains, locus YKL190W, strain CNB1, active compounds read low) was 0.0469 (active), the normalized growth (S. cerevisiae deletion strains, locus YKR001C, strain vps1, active compounds read low) was 0.0607 (active) and the normalized growth (S. cerevisiae deletion strains, locus YKR026C, strain gcn3, active compounds read low) was 0.209 (active). The normalized growth (S. cerevisiae deletion strains, locus YKR091W, strain srl3, active compounds read low) was 0.171 (active), the normalized growth (S. cerevisiae deletion strains, locus YLL001W, strain dnm1, active compounds read low) was 0.108 (active) and the normalized growth (S. cerevisiae deletion strains, locus YLL026W, active compounds read low) was 0.0855 (active). For the same molecule, the normalized growth (S. cerevisiae deletion strains, locus YLL041C, strain sdh2, active compounds read low) was 0.129 (active), the normalized growth (S. cerevisiae deletion strains, locus YLR027C, strain aat2, active compounds read low) was 0.093 (active) and the normalized growth (S. cerevisiae deletion strains, locus YLR039C, strain RIC1, active compounds read low) was 0.099 (active). The normalized growth (S. cerevisiae deletion strains, locus YLR058C, strain SHM2, active compounds read low) was 0.0491 (active), the normalized growth (S. cerevisiae deletion strains, locus YLR102C, strain apc9, active compounds read low) was 0.0621 (active) and the normalized growth (S. cerevisiae deletion strains, locus YLR113W, strain HOG1, active compounds read low) was 0.925. For the same molecule, the normalized growth (S. cerevisiae deletion strains, locus YLR221C, strain rsa3, active compounds read low) was 0.104 (active), the normalized growth (S. cerevisiae deletion strains, locus YLR258W, strain gsy2, active compounds read low) was 0.0916 (active) and the normalized growth (S. cerevisiae deletion strains, locus YLR262C, strain YPT6 (second series), active compounds read low) was 0.933. The normalized growth (S. cerevisiae deletion strains, locus YLR262C, strain YPT6, active compounds read low) was 0.1 (active), the normalized growth (S. cerevisiae deletion strains, locus YLR268W, strain sec22, active compounds read low) was 0.0697 (active) and the normalized growth (S. cerevisiae deletion strains, locus YLR320W, strain mms22, active compounds read low) was 0.182 (active). The normalized growth (S. cerevisiae deletion strains, locus YLR330W, strain CHS5, active compounds read low) was 0.0524 (active), the normalized growth (S. cerevisiae deletion strains, locus YLR342W, strain FKS1 (second series), active compounds read low) was 0.066 (active) and the normalized growth (S. cerevisiae deletion strains, locus YLR342W, strain FKS1, active compounds read low) was 0.156 (active). The normalized growth (S. cerevisiae deletion strains, locus YLR357W, strain rsc2, active compounds read low) was 0.175 (active), the normalized growth (S. cerevisiae deletion strains, locus YLR370C, strain arc18, active compounds read low) was 0.0727 (active) and the normalized growth (S. cerevisiae deletion strains, locus YLR371W, strain rom2, active compounds read low) was 0.0621 (active). For the same molecule, the normalized growth (S. cerevisiae deletion strains, locus YLR384C, strain iki3, active compounds read low) was 0.714 (active), the normalized growth (S. cerevisiae deletion strains, locus YLR418C, strain cdc73, active compounds read low) was 0.0928 (active) and the normalized growth (S. cerevisiae deletion strains, locus YML016C, strain PPZ1, active compounds read low) was 0.0474 (active). For the same molecule, the normalized growth (S. cerevisiae deletion strains, locus YML032C, strain rad52, active compounds read low) was 0.0749 (active), the normalized growth (S. cerevisiae deletion strains, locus YML120C, strain ndi1, active compounds read low) was 0.121 (active) and the normalized growth (S. cerevisiae deletion strains, locus YML124C, strain tub3, active compounds read low) was 0.0612 (active). The normalized growth (S. cerevisiae deletion strains, locus YMR058W, strain fet3, active compounds read low) was 0.0872 (active), the normalized growth (S. cerevisiae deletion strains, locus YMR078C, strain ctf18, active compounds read low) was 0.0745 (active) and the normalized growth (S. cerevisiae deletion strains, locus YMR125W, strain sto1, active compounds read low) was 0.17 (active). The normalized growth (S. cerevisiae deletion strains, locus YMR129W, active compounds read low) was 0.129 (active), the normalized growth (S. cerevisiae deletion strains, locus YMR205C, strain PFK2, active compounds read low) was 0.145 (active) and the normalized growth (S. cerevisiae deletion strains, locus YMR223W, strain ubp8, active compounds read low) was 0.0648 (active). The normalized growth (S. cerevisiae deletion strains, locus YMR231W, strain pep5, active compounds read low) was 0.0748 (active), the normalized growth (S. cerevisiae deletion strains, locus YMR263W, strain SAP30, active compounds read low) was 0.0606 (active) and the normalized growth (S. cerevisiae deletion strains, locus YMR307W, strain GAS1, active compounds read low) was 0.123 (active). The normalized growth (S. cerevisiae deletion strains, locus YNL067W, strain RPL9B, active compounds read low) was 0.0497 (active), the normalized growth (S. cerevisiae deletion strains, locus YNL071W, strain lat1, active compounds read low) was 0.14 (active) and the normalized growth (S. cerevisiae deletion strains, locus YNL128W, strain TEP1, active compounds read low) was 0.0656 (active). The normalized growth (S. cerevisiae deletion strains, locus YNL183C, strain NPR1, active compounds read low) was 0.92, the normalized growth (S. cerevisiae deletion strains, locus YNL209W, strain ssb2, active compounds read low) was 0.126 (active) and the normalized growth (S. cerevisiae deletion strains, locus YNL233W, strain BNI4, active compounds read low) was 0.057 (active). The normalized growth (S. cerevisiae deletion strains, locus YNL248C, strain rpa49, active compounds read low) was 0.191 (active), the normalized growth (S. cerevisiae deletion strains, locus YNL250W, strain rad50, active compounds read low) was 0.922 and the normalized growth (S. cerevisiae deletion strains, locus YNL271C, strain bni1, active compounds read low) was 0.962. The normalized growth (S. cerevisiae deletion strains, locus YNL298W, strain CLA4, active compounds read low) was 0.914, the normalized growth (S. cerevisiae deletion strains, locus YNL307C, strain MCK1, active compounds read low) was 0.0652 (active) and the normalized growth (S. cerevisiae deletion strains, locus YNL322C, strain KRE1 (second series), active compounds read low) was 1.02. The normalized growth (S. cerevisiae deletion strains, locus YNL322C, strain KRE1, active compounds read low) was 0.0484 (active), the normalized growth (S. cerevisiae deletion strains, locus YNR049C, strain mso1, active compounds read low) was 0.0907 (active) and the normalized growth (S. cerevisiae deletion strains, locus YNR052C, strain pop2, active compounds read low) was 0.0587 (active). For the same molecule, the normalized growth (S. cerevisiae deletion strains, locus YOL006C, strain TOP1, active compounds read low) was 0.117 (active), the normalized growth (S. cerevisiae deletion strains, locus YOL147C, strain pex11, active compounds read low) was 0.0607 (active) and the normalized growth (S. cerevisiae deletion strains, locus YOR001W, strain rrp6, active compounds read low) was 0.337 (active). The normalized growth (S. cerevisiae deletion strains, locus YOR061W, strain CKA2, active compounds read low) was 0.0462 (active), the normalized growth (S. cerevisiae deletion strains, locus YOR069W, strain VPS5, active compounds read low) was 0.0488 (active) and the normalized growth (S. cerevisiae deletion strains, locus YOR070C, strain gyp1, active compounds read low) was 0.0639 (active). The normalized growth (S. cerevisiae deletion strains, locus YOR080W, strain dia2, active compounds read low) was 0.289 (active), the normalized growth (S. cerevisiae deletion strains, locus YOR083W, strain WHI5, active compounds read low) was 0.102 (active) and the normalized growth (S. cerevisiae deletion strains, locus YOR106W, strain vam3, active compounds read low) was 0.0804 (active). The normalized growth (S. cerevisiae deletion strains, locus YOR136W, strain idh2, active compounds read low) was 0.0748 (active), the normalized growth (S. cerevisiae deletion strains, locus YOR144C, strain elg1, active compounds read low) was 0.0617 (active) and the normalized growth (S. cerevisiae deletion strains, locus YOR184W, strain ser1, active compounds read low) was 0.0757 (active). The normalized growth (S. cerevisiae deletion strains, locus YOR231W, strain MKK1, active compounds read low) was 0.946, the normalized growth (S. cerevisiae deletion strains, locus YOR265W, strain rbl2, active compounds read low) was 0.0762 (active) and the normalized growth (S. cerevisiae deletion strains, locus YOR270C, strain vph1, active compounds read low) was 0.0899 (active). For the same molecule, the normalized growth (S. cerevisiae deletion strains, locus YOR290C, strain snf2, active compounds read low) was 0.112 (active), the normalized growth (S. cerevisiae deletion strains, locus YOR316C, strain cot1, active compounds read low) was 0.0599 (active) and the normalized growth (S. cerevisiae deletion strains, locus YPL051W, strain arl3, active compounds read low) was 0.303 (active). The normalized growth (S. cerevisiae deletion strains, locus YPL055C, strain LGE1, active compounds read low) was 0.0709 (active), the normalized growth (S. cerevisiae deletion strains, locus YPL078C, strain atp4, active compounds read low) was 0.232 (active) and the normalized growth (S. cerevisiae deletion strains, locus YPL106C, strain sse1, active compounds read low) was 0.136 (active). The normalized growth (S. cerevisiae deletion strains, locus YPL240C, strain hsp82, active compounds read low) was 0.0981 (active), the normalized growth (S. cerevisiae deletion strains, locus YPL241C, strain CIN2, active compounds read low) was 0.0508 (active) and the normalized growth (S. cerevisiae deletion strains, locus YPL256C, strain CLN2, active compounds read low) was 0.939. For the same molecule, the normalized growth (S. cerevisiae deletion strains, locus YPR119W, strain clb2, active compounds read low) was 0.067 (active), the normalized growth (S. cerevisiae deletion strains, locus YPR141C, strain kar3, active compounds read low) was 1.03 and the normalized growth (S. cerevisiae deletion strains, locus YPR163C, strain tif3, active compounds read low) was 0.0698 (active). For the same molecule, the normalized growth (S. cerevisiae deletion strains, locus YPR167C, strain met16, active compounds read low) was 0.0645 (active), the normalized growth (S. cerevisiae deletion strains, strain wtn01, active compounds read low) was 0.0644 (active) and the normalized growth (S. cerevisiae strains, strain wild type, active compounds read low) was 0.0486 (active).
